USP30 block: blocks human USP30 ubiquitin-rhodamine cleavage. purified USP30, Ub-rhodamine cleavage fluorescence. inhibition, % at 25 µM. actives 5.3% (n = 47,000)
USP8 inh: human USP8 deubiquitinase inhibition; inhibition, % at 20 µM; purified USP8, Ub-rhodamine cleavage fluorescence, 30 min; P40818; actives 4.2% (n = 47,000)
USP28 block: blocks human USP28 ubiquitin-rhodamine cleavage. Q96RU2. purified USP28, Ub-rhodamine cleavage fluorescence, 30 min. inhibition, % at 25 µM. actives 3% (n = 47,000)
USP17 block: blocks human USP17 ubiquitin-rhodamine cleavage; A8MUK1; inhibition, % at 50 µM; purified USP17, Ub-rhodamine cleavage fluorescence, 3 h; actives 6.5% (n = 47,000); AID 1645855
An asterisk follows results filed as active. Shown are actives, neighbours in structure and some others; about 13% of the full set was active somewhere. No stated cut-off is given here; in the data, active means inhibition above about 30%; inactive means the rest.

COc1ccc(NC(=O)Cn2c(=O)n(CCC(=O)NCc3ccccc3)c(=O)c3sccc32)cc1Cl was read as USP30 block 15, USP8 inh 19, USP28 block 2 and USP17 block 47*.
CCc1nc(N2CCCC2)c2oc3ccccc3c2n1 was read as USP30 block 2, USP8 inh -4, USP28 block -2 and USP17 block 20.
CCCN1Cc2cccc(C(=O)NCCc3ccccc3)c2C1=O was read as USP30 block 8, USP8 inh 5, USP28 block 31* and USP17 block 0.
`CC(C)(C)c1ccc(OCCCC(=O)Nc2ccc(S(=O)(=O)N3CCCC3)cc2)cc1` gave USP30 block -34, USP8 inh -124, USP28 block -26 and USP17 block -37.
`O=C(NCc1ccc2c(c1)OCO2)c1[nH]nc2c1CCc1ccccc1-2` gave USP30 block 57*, USP8 inh 41*, USP28 block 24 and USP17 block 60*.
For O=C(N1CCCC1c1nnc2n1CCNCC2)C1(c2ccccc2F)CCCC1 (configuration not stated) the results were USP30 block 8, USP8 inh 10, USP28 block 10 and USP17 block 4.
O=C(COc1ccc2ccccc2c1)N1CC(c2nc(C3CC3)no2)C1 was read as USP30 block -1, USP8 inh -1, USP28 block -5 and USP17 block -11.
`CCN1C(=O)COc2ccc(NC(=O)c3ccc(OCc4nonc4C)cc3)cc21` gave USP30 block 19, USP8 inh 8, USP28 block 70* and USP17 block 22.
For CC(C)CC1NC(=O)C2CC(O)CN2C1=O (configuration not stated) the results were USP30 block 37*, USP8 inh 12, USP28 block 20 and USP17 block 19.
Cc1cc(C)nc(-n2ncc(C#N)c2NC(=O)c2ccc(Br)cc2)n1 was read as USP30 block -112, USP8 inh 44*, USP28 block -26 and USP17 block -61.
For COc1cccc(NS(=O)(=O)c2ccc(Oc3ccccc3OC)cc2)c1 the results were USP30 block 37*, USP8 inh 20, USP28 block 34* and USP17 block 36*.
N#Cc1ccc(NC(=O)COc2ccc(-n3cnnn3)cc2)cc1 was read as USP30 block 37*, USP8 inh 7, USP28 block 21 and USP17 block 49*.
Screening Cc1c(OCc2ccccc2)noc1C1CCN(C(=O)NC2CCOCC2)CC1 returned USP30 block -18, USP8 inh -6, USP28 block 36* and USP17 block 0.
Screening O=C(COc1ccc(F)cc1)Oc1ccc(-n2cnnn2)cc1 returned USP30 block 30*, USP8 inh 14, USP28 block 20 and USP17 block 5.
Cc1ccccc1-c1noc(Cn2c(=O)[nH]c3cc4c(cc3c2=O)OCO4)n1 was read as USP30 block -51, USP8 inh -8, USP28 block -21 and USP17 block -9.
`CCOC(=O)c1ccccc1NC(=O)CSc1ccc2nnc(CCNS(=O)(=O)c3ccc(C)cc3)n2n1` gave USP30 block 31*, USP8 inh -1, USP28 block 9 and USP17 block -2.
Screening CN(C)CC(=O)N1CCC2(CC1)OC(=O)N(Cc1ccccc1)c1ccccc12 returned USP30 block 6, USP8 inh 0, USP28 block 11 and USP17 block -12.
For c1ccc(CSc2ccc3nnc(-c4ccccn4)n3n2)cc1 the results were USP30 block 36*, USP8 inh -8, USP28 block 34* and USP17 block 20.
Screening O=C(Cc1ccccc1)NC1CC(=O)N(c2cccc(F)c2)C1 (configuration not stated) returned USP30 block 3, USP8 inh -2, USP28 block -10 and USP17 block -5.
Screening Cc1sc(NC(=O)C2(c3ccc(Cl)cc3)CCC2)nc1-c1ccc2c(c1)CCN2C(=O)c1ccccc1F returned USP30 block -137, USP8 inh -14, USP28 block -27 and USP17 block 4.
Screening COc1ccc(CNC(=O)c2ccc3c(=O)nc4c(-c5cccc(C)c5)n[nH]n4c3c2)cc1 returned USP30 block -44, USP8 inh 61*, USP28 block -1 and USP17 block 10.
COc1ccccc1N1CCN(C(=O)/C=C/c2ccc(OCc3ccc(Cl)cc3Cl)cc2)CC1 was read as USP30 block 31*, USP8 inh 11, USP28 block 5 and USP17 block 6.
Screening COc1ccc(-c2c(NC(=O)C3COc4ccccc4O3)n[nH]c2C)cc1OC (configuration not stated) returned USP30 block 11, USP8 inh 18, USP28 block 32* and USP17 block 0.
For O=C(COC(=O)c1ccc2c(c1)OCO2)Nc1ccc2[nH]c(=O)[nH]c2c1 the results were USP30 block 17, USP8 inh 6, USP28 block 28 and USP17 block 42*.
O=C(/C=C/c1cn(-c2ccccc2)nc1-c1cccnc1)OC(C(=O)Nc1ccc([N+](=O)[O-])cc1Br)c1ccccc1 (configuration not stated) was read as USP30 block -29, USP8 inh -19, USP28 block 1 and USP17 block -1.
`COc1cccc(NC(=O)C(C)OC(=O)c2ccc(NS(=O)(=O)c3ccc(F)c(F)c3)cc2)c1` (configuration not stated) gave USP30 block -38, USP8 inh -6, USP28 block -6 and USP17 block -52.
`Cc1ccc(C(=O)N2CC[C@@H]3[C@H](C2)CN3C(=O)c2ccccc2)cc1` gave USP30 block 30*, USP8 inh 10, USP28 block 17 and USP17 block 6.
CCN(CC)C(=O)Cn1cc(C(=O)C(=O)N2CCCC(C)C2)c2ccccc21 (configuration not stated) was read as USP30 block 24, USP8 inh 23 and USP28 block 16.
For CCn1c(-c2nnc(SCC(=O)NCCc3nc4ccccc4[nH]3)o2)cc2ccccc21 the results were USP8 inh 4 and USP17 block 92*.
`Cc1cnc(C2CCCN(C(=O)c3noc4c3CCCC4)C2)[nH]1` (configuration not stated) gave USP30 block -2, USP8 inh -3, USP28 block -10 and USP17 block -3.
`CCc1ccc(N(C(=O)CCN2CCc3ccccc32)C(C(=O)NCc2ccccc2)c2ccc(OC)c(OC)c2)cc1` (configuration not stated) gave USP30 block -277, USP8 inh -18, USP28 block -36 and USP17 block -47.
Screening CCOc1ccc(NC(=O)Cn2c(=O)n(CCC(=O)NCc3ccccc3OC)c(=O)c3ccccc32)cc1 returned USP30 block 50*, USP8 inh 32*, USP28 block 6 and USP17 block 52*.
`COc1ccc(C(=O)N2CCC(Nc3cccnc3)C2)c(OC)n1` (configuration not stated) gave USP30 block -304, USP8 inh 62*, USP28 block -70 and USP17 block 6.
Screening Cc1ccc(C)c(NC(=O)COC(=O)C(Cc2c[nH]c3ccccc23)NC(=O)c2ccccc2Cl)c1 (configuration not stated) returned USP30 block 13, USP8 inh 12, USP28 block 15 and USP17 block 20.
For CCCS(=O)(=O)N1C[C@H]2C[C@H](C(=O)N3CCN(C)CC3)[C@@H](C1)O2 the results were USP30 block 18, USP8 inh -14, USP28 block 6 and USP17 block 6.

Source: PubChem
